± gives the standard deviation.
test system: MILI (PIWIL2) piRISC loaded with piRNA #1 (26 nt); assay: pre-steady-state target cleavage rate (min^-1); guide: piRNA #1 5'p-UGAGGUAGUAGGUUGUAUAGUAUCCA; MIWI and MILI are mouse PIWI proteins and EfPiwi is from a freshwater sponge; tags in brackets are library labels; higher = faster piRNA-guided slicing of the target; conditions: auxiliary factor: 500 nM mouse GTSF1
In short: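 In HEPES–potassium acetate buffer at 33 °C, […] transcribed, DNA-blocked target RNA library was mixed with 1 nM active affinity-purified piRISC carrying one synthetic guide, with or without 500 nM GTSF1 partner protein, for 0–8 or 0–960 min. Uncleaved targets were sequenced and normalised to depth and to weakly complementary targets; three trials were pooled and k3 was capped at 0.0001 min^-1. The pre-steady-state cleavage rate followed from a burst-and-steady-state fit.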
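Also: 1 nM active piRISC with 0.1 nM target library at 33 °C single turnover.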

Sequence	pre-steady-state target cleavage rate
GGAGAGGAUUCUAUACAACCUACUUCCUCA	0.00504 ± 0.0027
GGAGACCUAUCUAUACACCUACUACCUCA	0.00467 ± 0.0029
GGAGACCUAUGAUUACAAGGUACUACCUCA	0.0041 ± 0.0031
GGAGACCUUACUAAACAAGCUACUACCUCA	0.231 ± 0.018
GGAGACCUAUGUAUACUACCUACUAGCUCA	0.0108 ± 0.0031
GGAGACCUAUGUAUACAACCUACUACCAUCA	0.0684 ± 0.01
GGAGUGGAUACAAUACAACCUACUUCCUCA	0.00975 ± 0.0031
GGAGACCUAUCUAAUCAACCUACUACCUCA	0.0267 ± 0.0037
GGAGACGAUACUAUACAACCUACUACCAGA	0.125 ± 0.02
GGAGACCUUACAAUACAACCUACUAGCUCA	0.103 ± 0.013
GGAGACCUAUGAAUACAACCUACUACAUCA	0.00323 ± 0.0026
GGAGACCUAUCUAUACAACCUACAUGCUCA	0.068 ± 0.021
GGAGACGAUACUAUACAACCUAUUACCUCA	0.219 ± 0.021
GGAGACCAUACUAAACAACCUUCUACCUCA	0.00805 ± 0.0035
GGAGACCUAUGAAUACAACGAUGAUGGAGA [g12:g18:cont:t1A]	< 0.0001
GGAGACCUUACAAUACAACCUACUUCCUCA	0.0632 ± 0.014
GGAGACCUAUGAAUACGACCUACUACCUCA	0.00583 ± 0.0037
GGAGACCAUAGUAUACUACCUACUACCUCA	0.131 ± 0.013
GGAGACCUAUCUAUUCAACCUACUACCUCA	0.108 ± 0.015
GGAGACCUUACUAUACUACCUUCUACCUCA	0.0109 ± 0.0029

Sequence	pre-steady-state target cleavage rate
GGAGACCUAUCUUUACAACCUAGUACCUCA	0.00897 ± 0.003
GGAGACCUAACUAAACAACCUACUACCUGA	0.0558 ± 0.021
GGAGACCUAACUAUACAACUUACUACCUCA	0.0179 ± 0.0043
GGAGACCAUACUAUACUUGGAUGAUGGAGA [g15:g23:cont:t1A]	< 0.0001
GGAGACCUAUGAAUACAUCCUACUACCUGA	0.00353 ± 0.002
GGAGACCAUAGUAUACAACCAACUACCUCA	0.00718 ± 0.0021
GGAGACCUAUGAUUGCAACCUACUACCUCA	0.00532 ± 0.003
GGAGACCUAACUAUACAACCUACAUCCUCA	0.0364 ± 0.013
GGAGACCUAUGAAUACAACCUACUGCCUCA	0.0052 ± 0.0029
GGAGACCAUACUAUAGAUCCUACUACCUCA	0.229 ± 0.026
GGAGACCUAUGAUAUGUUCAUACUACCUCA	< 0.0001
GGAGACCUAUGAUAACAACCUACAUACCUCA	0.00403 ± 0.002
GGAGACCUAUGAUUAGCAACCUACUACCUCA	0.00597 ± 0.0035
GGAGACCUUACUAUACAAGCAACUACCUCA	0.0104 ± 0.0031
GGAGACCUAUGUAUACGACCUACUACCUCA	0.0178 ± 0.0033
GGAGACCAUACUAUAGAACCUACUACCACA	0.0789 ± 0.021
GGAGACCUUACUAUACAUCCAACUACCUCA	0.0082 ± 0.003
GGAGACCUAUGAUAUGUUGGUACUACCUCA [g2:g10:cont:t1A]	< 0.0001
GGAGACCUAUCUAUUCAACCUACUACCUGA	0.0654 ± 0.014
GGAGACGAUAGUAUACAACCAACUACCUCA	0.00662 ± 0.0036
